This passage reports cytotoxicity call results from the antibiotic and cytotoxicity screens of Wong et al. (2023).

Among all 39,000 compounds or so, about 3,300 (8.5%) were called active. This excerpt belongs to a sample that is enriched for actives.

The assay concerns HepG2. In words: cytotoxicity call (relative viability < 0.9). Conditions: 10 µM.
For `C[C@H](CO)N1C[C@H](C)[C@H](CN(C)C(=O)Nc2ccc3c(c2)OCO3)OCCCC[C@H](C)Oc2ccc(NC(=O)c3ccncc3)cc2C1=O`, the cytotoxicity call is “inactive”.
Then `COc1ccc(CN2C[C@@H](C)[C@H](OC)CN(C)C(=O)c3cc(NC(=O)c4nc5ccccc5s4)ccc3OC[C@H]2C)cc1`, with “inactive”; and `O=C(C[C@@H]1C=C[C@@H](NS(=O)(=O)c2ccccc2)[C@H](CO)O1)NCc1ccncn1`, with “inactive”; and `CC(C)NC(=O)Nc1ccc2c(c1)CC(=O)N([C@H](C)CO)C[C@H](C)[C@H](CN(C)Cc1ccc(Oc3ccccc3)cc1)O2`, with “inactive”.
The result for `C[C@H](CO)N1C[C@H](C)[C@@H](CN(C)Cc2ccc3c(c2)OCO3)Oc2ccc(NS(=O)(=O)c3ccccc3)cc2CC1=O` reads “inactive”; that for `O=C(N[C@@H](c1ccc2c(c1)OCO2)c1ccccn1)C1CCN(CCOc2ccc(Cl)cc2Cl)CC1`, “inactive”.
For `O=C(CCn1ccc(=O)[nH]c1=O)Nc1ccc2c(c1)NC(=O)CO2`, the cytotoxicity call was “inactive”.
Then `N[C@H]1CC[C@H](CCn2cc(C3CCCCC3)nn2)O[C@@H]1CO`, with “inactive”; and `CCN(CC)CCOCCOC(=O)C1(c2ccccc2)CCCC1.O=C(O)CC(O)(CC(=O)O)C(=O)O`, with “active”.
Then `O=C(C[C@H]1CC[C@@H]2[C@H](COC[C@@H](O)CN2S(=O)(=O)c2ccc(Oc3ccccc3)cc2)O1)NCCN1CCCCC1`, with “inactive”; and `CC(C)c1c(C(=O)Nc2ccccc2)c(-c2ccccc2)c(-c2ccc(F)cc2)n1CC[C@@H](O)C[C@@H](O)CC(=O)O`, with “inactive”.
For `C[C@@H]1CN([C@@H](C)CO)S(=O)(=O)c2ccc(C#Cc3ccncc3)cc2O[C@@H]1CN(C)S(=O)(=O)c1ccc(F)cc1`, the cytotoxicity call was “active”.
Then `COc1ccc(NC(=O)Nc2cccc3c2O[C@H](CN(C)Cc2ccc(Cl)c(Cl)c2)[C@@H](C)CN([C@@H](C)CO)C3=O)cc1`, with “inactive”; and `Cc1noc(C)c1NC(=O)Nc1ccc2c(c1)CC(=O)N([C@@H](C)CO)C[C@H](C)[C@@H](CN(C)Cc1ccc(C(=O)Nc3ccccc3N)cc1)O2`, with “inactive”.
In the case of `COc1ccc(CNC(=O)C[C@H]2C[C@@H]3c4cc(NS(=O)(=O)c5ccc(F)cc5)ccc4O[C@@H]3[C@@H](CO)O2)cc1`, the cytotoxicity call is “inactive”.
On to `NS(=O)(=O)OC[C@H]1C[C@@H](Nc2ccnc3cc(-c4cccc(SC(F)(F)F)c4)nn23)[C@H](O)[C@@H]1O`, for which the cytotoxicity call is “active”.
As for `C[C@@H]1CCCCO[C@@H](CN(C)Cc2ccc3c(c2)OCO3)[C@@H](C)CN([C@H](C)CO)C(=O)c2cc(NS(=O)(=O)c3ccc(Cl)cc3)ccc2O1`, the cytotoxicity call was “active”.
The result for `O=C(CCCCCCC(=O)Nc1ccc([C@H]2O[C@@H](CSc3ccccc3)C[C@H](c3ccccc3)O2)cc1)NO` reads “inactive”; that for `COCC#Cc1cnc2c(c1)C(=O)N([C@H](C)CO)C[C@@H](C)[C@H](CN(C)C(=O)c1cnccn1)O2`, “inactive”; that for `C[C@@H]1CN([C@H](C)CO)S(=O)(=O)c2ccc(C#Cc3ccncc3)cc2O[C@H]1CN(C)C(=O)C1CCCCC1`, “active”.
Then `COc1ccc(CN(C)C[C@@H]2Oc3c(NC(=O)CCCCCC(=O)Nc4ccccc4N)cccc3C(=O)N([C@H](C)CO)C[C@H]2C)cc1`, with “inactive”.
